Test results: PubChem BioAssay AID1159580 (chemical genetic matrix, 2015)
The campaign covered roughly 5,500 compounds. About 2,000 (36%) were called active. Inconclusive results (about 18%) are left out. Rule as the data show it: active = normalized growth mostly below about 0.91 (no sharp cut-off); inconclusive = no clear call, values can overlap the other calls; inactive = mostly above about 0.92. The list shows a part of the results.

Experiment: chemical genetic growth profiling, strain panel (AID 1159580);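 also: tested at 20 µM; growth read once vehicle control cultures reached saturation at 30 °C; 1 = growth at the plate median or of vehicle wells; lower values mean less growth of the strain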
Details: S. cerevisiae deletion strains, growth OD
[1] = locus YHR030C, strain SLT2, stronger effect = lower value
[2] = locus YHR079C, strain IRE1, stronger effect = lower value
[3] = locus YJL095W, strain BCK1, stronger effect = lower value
[4] = locus YJR066W, strain TOR1, stronger effect = lower value
[5] = locus YLR113W, strain HOG1, stronger effect = lower value
[6] = locus YNL183C, strain NPR1, stronger effect = lower value
[7] = locus YOR231W, strain MKK1, stronger effect = lower value
[8] = locus YPL256C, strain CLN2, stronger effect = lower value

Measured: normalized growth

COc1cc(N2C(=O)C=CC2=O)cc(OC)c1OC
active: locus YDL214C, strain PRR2, stronger effect = lower value 0.159 | locus YDR477W, strain SNF1, stronger effect = lower value 0.176 | locus YER123W, strain YCK3, stronger effect = lower value 0.289 | locus YER133W, strain GLC7, stronger effect = lower value 0.226 | locus YFR019W, strain FAB1, stronger effect = lower value 0.378 | locus YGR040W, strain KSS1, stronger effect = lower value 0.191 | locus YGR052W, strain FMP48, stronger effect = lower value 0.156 | [1] 0.385 | locus YHR082C, strain KSP1, stronger effect = lower value 0.147 | [3] 0.302 | locus YJL128C, strain PBS2, stronger effect = lower value 0.553 | [4] 0.133 | locus YKL203C, strain TOR2, stronger effect = lower value 0.357 | [5] 0.156 | [6] 0.143 | locus YOR119C, strain RIO1, stronger effect = lower value 0.311 | [8] 0.129
inactive: locus YAR019C, strain CDC15, stronger effect = lower value 0.924 | locus YBL105C, strain PKC1, stronger effect = lower value 0.958 | locus YBR135W, strain CKS1, stronger effect = lower value 0.95 | locus YBR136W, strain MEC1, stronger effect = lower value 0.935 | locus YBR160W, strain CDC28, stronger effect = lower value 0.958 | locus YDL017W, strain CDC7, stronger effect = lower value 0.975 | locus YDL028C, strain MPS1, stronger effect = lower value 0.958 | locus YDL108W, strain KIN28, stronger effect = lower value 0.952 | locus YDL132W, strain cdc53, stronger effect = lower value 0.94 | locus YDR052C, strain DBF4, stronger effect = lower value 0.959 | locus YDR054C, strain cdc34, stronger effect = lower value 0.947 | locus YDR226W, strain ADK1, stronger effect = lower value 0.928 | locus YFL009W, strain cdc4, stronger effect = lower value 0.968 | locus YFL029C, strain CAK1, stronger effect = lower value 0.915 | locus YFR003C, strain YPI1, stronger effect = lower value 0.989 | locus YFR028C, strain CDC14, stronger effect = lower value 0.928 | locus YGR092W, strain DBF2, stronger effect = lower value 0.967 | [2] 0.955 | locus YIL147C, strain SLN1, stronger effect = lower value 0.982 | locus YJR016C, strain ILV3, stronger effect = lower value 0.973 | locus YKL048C, strain ELM1, stronger effect = lower value 0.947 | locus YKL193C, strain SDS22, stronger effect = lower value 0.939 | locus YMR001C, strain CDC5, stronger effect = lower value 0.928 | locus YMR205C, strain PFK2 (second series), stronger effect = lower value 0.941 | locus YMR277W, strain FCP1, stronger effect = lower value 0.926 | locus YNL006W, strain LST8, stronger effect = lower value 1 | locus YNL020C, strain ARK1, stronger effect = lower value 0.96 | locus YNL161W, strain CBK1, stronger effect = lower value 0.961 | locus YNL207W, strain RIO2, stronger effect = lower value 0.968 | locus YNL222W, strain SSU72, stronger effect = lower value 0.943 | locus YNL307C, strain MCK1 (second series), stronger effect = lower value 0.67 | locus YOL078W, strain AVO1, stronger effect = lower value 0.93 | locus YOR061W, strain CKA2, stronger effect = lower value 0.942 | [7] 0.92 | locus YOR329C, strain SCD5, stronger effect = lower value 0.991 | locus YPL209C, strain IPL1, stronger effect = lower value 0.964 | locus YPR025C, strain CCL1, stronger effect = lower value 0.95 | locus YPR106W, strain ISR1, stronger effect = lower value 0.924 | strain NNK1, stronger effect = lower value 0.977 | strain TSCII, stronger effect = lower value 0.933

COc1cc(/C=C/C(=O)N2CCC=CC2=O)cc(OC)c1OC
inactive: locus YAL021C, strain ccr4, stronger effect = lower value 0.948 | locus YAL026C, strain drs2, stronger effect = lower value 1 | locus YAL030W, strain snc1, stronger effect = lower value 1 | locus YBL061C, strain skt5, stronger effect = lower value 0.993 | locus YBR009C, strain hhf1, stronger effect = lower value 1.06 | locus YBR023C, strain chs3, stronger effect = lower value 0.994 | locus YBR171W, strain sec66, stronger effect = lower value 0.995 | locus YBR231C, strain swc5, stronger effect = lower value 1.01 | locus YBR279W, strain paf1, stronger effect = lower value 0.968 | locus YCL011C, strain gbp2, stronger effect = lower value 1 | locus YCL016C, strain dcc1, stronger effect = lower value 1.01 | locus YCL061C, strain MRC1, stronger effect = lower value 1.01 | locus YCL069W, strain vba3, stronger effect = lower value 0.998 | locus YCR088W, strain abp1, stronger effect = lower value 0.996 | locus YDL005C, strain med2, stronger effect = lower value 1 | locus YDL040C, strain nat1, stronger effect = lower value 0.996 | locus YDR001C, strain nth1, stronger effect = lower value 0.992 | locus YDR069C, strain doa4, stronger effect = lower value 0.996 | locus YDR137W, strain rgp1, stronger effect = lower value 0.856 | locus YDR159W, strain sac3, stronger effect = lower value 1.08 | locus YDR195W, strain ref2 1.06 | locus YDR297W, strain sur2, stronger effect = lower value 0.997 | locus YDR334W, strain swr1, stronger effect = lower value 1.01 | locus YDR335W, strain msn5, stronger effect = lower value 1 | locus YDR392W, strain spt3, stronger effect = lower value 0.886 | locus YEL003W, strain gim4, stronger effect = lower value 1 | locus YEL037C, strain rad23, stronger effect = lower value 0.998 | locus YEL061C, strain CIN8 (second series), stronger effect = lower value 0.996 | locus YER015W, strain faa2, stronger effect = lower value 1.01 | locus YER016W, strain bim1, stronger effect = lower value 1.02 | locus YER111C, strain swi4, stronger effect = lower value 1.01 | locus YER155C, strain BEM2 (second series), stronger effect = lower value 1.06 | locus YFR010W, strain ubp6, stronger effect = lower value 0.99 | locus YGL167C, strain pmr1, stronger effect = lower value 1 | locus YGL173C, strain kem1, stronger effect = lower value 0.995 | locus YGL227W, strain vid30, stronger effect = lower value 1.01 | locus YGL240W, strain doc1, stronger effect = lower value 1.08 | locus YGL253W, strain hxk2, stronger effect = lower value 0.984 | locus YHR013C, strain ard1, stronger effect = lower value 0.938 | locus YHR027C, strain rpn1, stronger effect = lower value 0.995 | [1] 0.935 | [2] 0.953 | locus YHR142W, strain chs7, stronger effect = lower value 0.944 | locus YJL092W, strain hpr5, stronger effect = lower value 0.994 | locus YJL095W, strain BCK1 (second series), stronger effect = lower value 1.01 | [3] 0.97 | locus YJL115W, strain asf1, stronger effect = lower value 1.03 | locus YJL129C, strain trk1, stronger effect = lower value 0.994 | locus YJL154C, strain vps35, stronger effect = lower value 0.998 | locus YJL164C, strain tpk1, stronger effect = lower value 0.979 | locus YJL166W, strain qcr8, stronger effect = lower value 1 | locus YJL187C, strain SWE1, stronger effect = lower value 0.996 | [4] 0.883 | locus YKL160W, strain elf1, stronger effect = lower value 0.918 | locus YKR026C, strain gcn3, stronger effect = lower value 0.986 | locus YKR091W, strain srl3, stronger effect = lower value 1 | locus YLL001W, strain dnm1, stronger effect = lower value 1.01 | locus YLL026W, stronger effect = lower value 1.01 | locus YLL041C, strain sdh2, stronger effect = lower value 0.992 | locus YLR027C, strain aat2, stronger effect = lower value 0.988 | [5] 0.941 | locus YLR221C, strain rsa3, stronger effect = lower value 0.97 | locus YLR258W, strain gsy2, stronger effect = lower value 1.03 | locus YLR262C, strain YPT6 (second series), stronger effect = lower value 0.886 | locus YLR320W, strain mms22, stronger effect = lower value 1.01 | locus YLR342W, strain FKS1, stronger effect = lower value 0.998 | locus YLR357W, strain rsc2, stronger effect = lower value 1.13 | locus YLR370C, strain arc18, stronger effect = lower value 0.986 | locus YLR384C, strain iki3, stronger effect = lower value 1 | locus YML120C, strain ndi1, stronger effect = lower value 0.972 | locus YMR058W, strain fet3, stronger effect = lower value 0.993 | locus YMR125W, strain sto1, stronger effect = lower value 1.07 | locus YMR129W, stronger effect = lower value 1.01 | locus YMR205C, strain PFK2, stronger effect = lower value 1.06 | locus YMR231W, strain pep5, stronger effect = lower value 0.998 | locus YNL071W, strain lat1, stronger effect = lower value 0.975 | [6] 0.93 | locus YNL209W, strain ssb2, stronger effect = lower value 0.997 | locus YNL248C, strain rpa49, stronger effect = lower value 0.972 | locus YNL322C, strain KRE1 (second series), stronger effect = lower value 1.02 | locus YNR049C, strain mso1, stronger effect = lower value 0.999 | locus YOR001W, strain rrp6, stronger effect = lower value 0.945 | locus YOR070C, strain gyp1, stronger effect = lower value 1.02 | locus YOR080W, strain dia2, stronger effect = lower value 1.01 | locus YOR083W, strain WHI5, stronger effect = lower value 0.951 | locus YOR106W, strain vam3, stronger effect = lower value 0.964 | [7] 0.954 | locus YOR265W, strain rbl2, stronger effect = lower value 0.996 | locus YOR270C, strain vph1, stronger effect = lower value 0.976 | locus YOR290C, strain snf2, stronger effect = lower value 0.969 | locus YPL051W, strain arl3, stronger effect = lower value 0.966 | locus YPL078C, strain atp4, stronger effect = lower value 0.939 | locus YPL106C, strain sse1, stronger effect = lower value 1.01 | locus YPL240C, strain hsp82, stronger effect = lower value 1.01 | [8] 0.964
